An excerpt weighted towards active compounds, which were near 8.1% of everything screened.
KB-V1 MDR tox – qHTS assay for MDR1-selective chemotherapeutics: Primary screen using the drug-selected MDR subline cells KB-V1; KB-V1 MDR cells viability, CellTiter-Glo, 72 h; Potency, µM (titrated, usually from 46.1 µM), actives largely listed as cytotoxic; hit rate 3.4% among 400,000; AID 1347076, 2019; further: nearly all actives have a fitted effect of over 60% in size
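KB-V1 MDR subline cells in DMEM (phenol-red free, 10% FBS) exposed to compounds in qHTS concentration series for 72 h at 37 degrees C. Viability read by CellTiter-Glo luminescence; concentration-effect curves fitted after normalization and correction.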
SW480 rereplic – A quantitative high throughput screen for small molecules that induce DNA re-replication in SW480 colon adenocarcinoma cells. hit rate 1.8% among 340,000. SW480 DNA re-replication, Hoechst DNA content imaging, 48 h. AID 624297, 2012. Potency, µM (highest dose often 46.1 µM), usual class: activators; further: nearly all actives have a fitted effect of over 55% in size
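Image-based read-out: total Hoechst fluorescence of nuclei (405 nm excitation, 500-530 nm emission), with hits raising the fraction of high-intensity nuclei. SW480 colon cells incubated 48 hr with compounds at 37 C.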
ELG1 repair inh – qHTS screen for small molecules that inhibit ELG1-dependent DNA repair in human embryonic kidney (HEK293T) cells expressing luciferase-tagged ELG1 | HEK293T ELG1-luciferase reporter, luminescence, 16 h; DNA damage induced by 5-fluorouridine | Potency, µM (series often up to 46.1 µM), most hits filed as inhibitors | hit rate 2.3% among 330,000 | AID 504467, 2011; further: nearly all actives have a fitted effect of over 55% in size
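Step one: seed 2,000 cells per well. Step two: pin-transfer compound or DMSO alongside 5-fluorouridine. Step three: incubate 16 hr, 37 °C, 5% CO2. Step four: add ONE-Glo, wait 30 min, read luminescence.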
KB-3-1 cytotox – qHTS assay for MDR1-selective chemotherapeutics: Primary screen using the parental adenocarcinoma cell KB-3-1. KB-3-1 viability, CellTiter-Glo ATP luminescence, 72 h. Potency, µM (titrated, usually from 46.1 µM), most hits filed as cytotoxic. hit rate 1.4% among 400,000; further: nearly all actives have a fitted effect of over 60% in size
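Cytotoxicity measured as CellTiter-Glo luminescence after 72 h at 37 C. Compound titrations were pinned onto drug-naive KB-3-1 parental adenocarcinoma cells grown in DMEM with 10% FBS, and normalized data fitted to concentration-response curves.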
MCF10A rereplic – A quantitative high throughput screen for small molecules that induce DNA re-replication in MCF 10a normal breast cells. Potency, µM (top dose mostly 46.1 µM), hits mostly activators. MCF 10A DNA re-replication, Hoechst nuclear intensity, 48 h. hit rate 2.9% among 350,000; further: nearly all actives have a fitted effect of over 50% in size
Of the large screens only hits and unclear results are named; the others gave an inactive call. The call rests on the fitted dose curve; in most records, active means well fitted curve in the direction sought with a large enough effect; inconclusive means small, poorly fitted or top-dose-only effect, or another doubt; inactive means no such curve, though single readings can be large; an effect the other way counts as inactive or inconclusive.

CCN(CC)S(=O)(=O)c1ccc(NC(=O)Nc2cccc(C(F)(F)F)c2)cc1	KB-V1 MDR tox 13µM, ELG1 repair inh inconclusive, KB-3-1 cytotox 9.2µM, MCF10A rereplic inconclusive
Cc1sc(NC(=O)c2ccco2)nc1-c1ccccc1	ELG1 repair inh inconclusive
CC1(C)Cc2ccccc2C(N/N=C/c2ccc(Cl)cc2)=N1	KB-V1 MDR tox 15µM, KB-3-1 cytotox inconclusive, MCF10A rereplic inconclusive
CCC(c1nc2ccccc2[nH]1)n1c(=O)c(-c2ccco2)nc2ccccc21 (configuration not stated)	KB-V1 MDR tox inconclusive (no result: SW480 rereplic, ELG1 repair inh, MCF10A rereplic)
CC(=O)Nc1ccc(NS(=O)(=O)c2cc(-c3n[nH]c(=O)c4ccccc34)ccc2C)cc1	KB-V1 MDR tox inconclusive
COc1ccc(S(=O)(=O)N2CCN(c3ccc4nnc(-c5ccc(F)cc5)n4n3)CC2)cc1	KB-V1 MDR tox inconclusive, ELG1 repair inh 18.4µM, KB-3-1 cytotox inconclusive
Clc1ccc2c(ccc[n+]2CCC2CCCCC2)c1	none (no result: SW480 rereplic, ELG1 repair inh, MCF10A rereplic)
Cc1onc(-c2ccccc2Cl)c1C(=O)N1CCCC1	none
CCn1cc(CN2CCC(C(=O)Nc3ccc(Oc4ccccc4F)cc3)CC2)c(C)n1	KB-V1 MDR tox inconclusive, SW480 rereplic inconclusive, MCF10A rereplic 20.6µM
CCOc1ccc(CN2CCN(Cc3[nH]c4ccccc4c3C)CC2CCO)cc1 (configuration not stated)	KB-V1 MDR tox inconclusive, SW480 rereplic 23µM, ELG1 repair inh inconclusive, KB-3-1 cytotox inconclusive, MCF10A rereplic inconclusive
CN1CCN(c2ccc(NC(=O)COc3cccc4ccccc34)cc2)CC1	none
Cc1nc(N2CCN(c3ccccn3)CC2)c2c(C)c(C(=O)Nc3ccc(F)cc3Cl)sc2n1	KB-V1 MDR tox inconclusive, SW480 rereplic inconclusive, ELG1 repair inh inconclusive, KB-3-1 cytotox inconclusive, MCF10A rereplic 16µM
CC1CCCCN1CCNC(=O)C1CCCN(c2ncnc3c2nc2n3CCCCC2)C1 (configuration not stated)	none
Cc1ccc(NC(=O)CN(C)C(=O)c2cccc(-n3cccc3)c2)cc1	KB-V1 MDR tox inconclusive
O=C(OC(c1ccc(NS(=O)(=O)c2ccccc2)cc1)(C(F)(F)F)C(F)(F)F)c1ccccc1	SW480 rereplic inconclusive, KB-3-1 cytotox inconclusive, MCF10A rereplic 18µM
Cn1nnnc1SCc1nnc(-c2ccccc2Br)o1	ELG1 repair inh inconclusive
Nc1cnn(C2OC(CO)C(O)C2O)c(=O)n1 (configuration not stated)	KB-V1 MDR tox 4.11µM, ELG1 repair inh inconclusive, KB-3-1 cytotox 2.31µM
CCOc1ccc2nc(SCC(=O)Nc3ccc4c(c3)OCO4)sc2c1	KB-V1 MDR tox 16µM
c1ccc(-n2nnnc2-c2cccc3ccccc23)cc1	SW480 rereplic 5.8µM, MCF10A rereplic 23µM (no result: KB-V1 MDR tox, ELG1 repair inh, KB-3-1 cytotox)
CCOc1ccc(NS(=O)(=O)c2cc(NC(=O)c3ccc(C)cc3)ccc2Cl)cc1	KB-V1 MDR tox 0.82µM, SW480 rereplic 4.6µM, ELG1 repair inh 6.5µM, KB-3-1 cytotox inconclusive, MCF10A rereplic 2.1µM
CCOc1ccc2nc(/N=C/c3c(C)[nH]n(-c4ccccc4)c3=O)sc2c1	KB-V1 MDR tox inconclusive, SW480 rereplic 2.9µM, ELG1 repair inh inconclusive, KB-3-1 cytotox inconclusive
O=C(CCC1N=C2c3ccccc3N=C(SCc3cccc(F)c3)N2C1=O)NC1CCCCC1 (configuration not stated)	none (no result: SW480 rereplic, ELG1 repair inh, MCF10A rereplic)
O=C(OCCN1C(=O)c2cccc3c(N4CCOCC4)ccc(c23)C1=O)c1cccc(Cl)c1	KB-V1 MDR tox inconclusive, SW480 rereplic inconclusive, ELG1 repair inh inconclusive, KB-3-1 cytotox 13µM
CCN(Cc1ccc2c(c1)OCO2)C(=O)CSc1nc(C)nc2sc(C)c(C)c12	KB-V1 MDR tox inconclusive, ELG1 repair inh 18.3µM, MCF10A rereplic inconclusive
Cc1cccc(C)c1NC(=O)CSc1nc(-c2ccco2)cc(C(F)(F)F)n1	SW480 rereplic 21µM
O=C(OCC(=O)N1CCN(c2ccccc2)CC1)c1ccccc1NCCO	none
COC(=O)c1sc(NC(=S)NNC(=O)c2c(Br)c(C)nn2C)c(C(=O)OC)c1C	none
COc1cc(CCC(=O)Nc2cccc(S(=O)(=O)N(C)C)c2)cc(OC)c1OC	KB-V1 MDR tox 21µM, SW480 rereplic inconclusive, ELG1 repair inh inconclusive

Assay outcomes (PubChem)
